The supplement of paper PMC9433436
± gives the standard deviation of the averaged measurements. Over roughly 4,100 sequences, “relative kcat/Km (krel) vs genomic leader AAAGAU” has its median near 1.7; the highest 2% begin near 6.5. The sample as a whole holds a higher share of the highest values than the screen did.

Biological target: T1, E. coli RNase P holoenzyme (M1 P RNA + rnpA protein) (UniProt P0A7Y8)
T1 sequence: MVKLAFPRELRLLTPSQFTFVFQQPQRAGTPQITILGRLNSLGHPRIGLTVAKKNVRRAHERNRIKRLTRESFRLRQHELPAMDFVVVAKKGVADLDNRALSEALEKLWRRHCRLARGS
Assay: relative kcat/Km (krel) vs genomic leader AAAGAU (relative (reference leader = 1)); higher = faster RNase P cleavage
Protocol: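 HTS-Kin: a pool of ptRNA-Met (21C construct) with all 4096 combinations of 5' leader nucleotides N(-6) to N(-1) was processed in vitro by E. coli RNase P (P RNA + rnpA/C5 protein) under multiple-turnover conditions at 37 C, pH 8, 17.5 mM MgCl2. Residual substrate was Illumina-sequenced at several fractions reacted, and relative kcat/Km (krel) was computed by internal competition kinetics, calibrated to the genomic leader (AAAGAU = 1). The listed hexamer is the varied N(-6)..N(-1) leader (DNA letters), and it sits between a fixed 5' stem-loop flank (GCAUGCACGAAAGUGCGUGCUAUGAA) and the mature tRNA-Met starting GGCUACGUAGCUCAGUUGG. Two technical replicates are averaged.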

[1] = fraction of substrate reacted: ~9-10% (9.79% repeat 1, 9.1% repeat 2)
[2] = fraction of substrate reacted: ~13-16% (15.68% repeat 1, 13.17% repeat 2)
[3] = fraction of substrate reacted: ~26-29% (28.66% repeat 1, 26.4% repeat 2)

Sequence	relative kcat/Km [1]	relative kcat/Km [2]	relative kcat/Km [3]
TGAGGA	0.562 ± 0.032	–	1.42 ± 0.78
ACCATT	2.5 ± 1.4	2.84 ± 0.28	4.27 ± 1.3
TCCTCC	3.65 ± 1.8	4.58 ± 1.2	6.57 ± 2.7
ATTCAT	2.95 ± 1.6	3.71 ± 0.32	5.56 ± 2.2
CACTTC	2.93 ± 0.5	3.69 ± 0.85	5.44 ± 2.2
TATGTG	–	–	0.506 ± 0.12
ATCTTT	3.55 ± 1.4	4.27 ± 0.42	6.67 ± 2.8
TACAGC	3.82 ± 2	4.94 ± 0.45	6.84 ± 2.6
TCACAC	3.8 ± 1.1	4.7 ± 1.1	5.86 ± 2
GACTTC	3.65 ± 0.53	4.38 ± 2.1	6.22 ± 3.3
TGGTCT	–	–	0.817 ± 0.39
AATACC	1.49 ± 0.43	1.431 ± 0.0097	1.56 ± 0.25
CTTCAA	3.2 ± 2.3	3.11 ± 0.12	3.96 ± 1.1
CTCAGT	1.02 ± 0.51	1.91 ± 1.4	2.13 ± 1.4
TCGTCT	3 ± 0.94	2.99 ± 1.4	4.35 ± 1.2
GTCTAT	5.93 ± 2.3	6.62 ± 1.5	9.91 ± 4.4
TCCCGC	4.31 ± 2.6	5.2 ± 0.32	7.32 ± 3.2
TAATTA	2.15 ± 1.5	2.05 ± 0.57	2.99 ± 1.1
TCCAAT	3.48 ± 2.1	4.14 ± 0.76	6.63 ± 2.2
AATTAT	3.11 ± 0.81	4.75 ± 0.82	5.76 ± 2.3
TTTCTA	2.15 ± 0.72	2.3 ± 0.57	2.89 ± 1.2
AATTAC	3.5 ± 1.7	3.97 ± 0.31	5.32 ± 1.9
AAAATC	2.07 ± 0.94	1.14 ± 0.28	1.37 ± 0.15
TGCTAA	2.19 ± 0.95	2.88 ± 0.23	3.74 ± 1.1
TACTCT	3.83 ± 0.27	4.7 ± 0.86	7.13 ± 3.3

Sequence	relative kcat/Km [1]	relative kcat/Km [2]	relative kcat/Km [3]
ATCATA	3.61 ± 1.8	4.31 ± 0.3	5.9 ± 2.2
TTCAGT	–	2.35 ± 1.7	3.37 ± 2.9
GTCACG	–	1.84 ± 0.86	3.97 ± 0.54
TGATGT	–	1.13 ± 1.1	1.37 ± 0.91
TGCTAT	2.93 ± 0.94	2.69 ± 0.56	3.79 ± 1.5
TAGCTT	1.84 ± 0.3	2.04 ± 0.21	2.8 ± 1.2
AGTGTT	0.435 ± 0.024	–	1.34 ± 0.99
ATTTAG	–	2.526 ± 0.01	3.82 ± 0.68
AGTCTT	3.48 ± 0.67	3.72 ± 0.46	5 ± 2.2
GCCGCC	2.33 ± 1.2	3.21 ± 1.2	5.43 ± 2.6
GGCTAT	2.25 ± 0.98	1.99 ± 0.48	2.88 ± 0.85
TACCGC	3.15 ± 1.3	4.16 ± 0.76	6.03 ± 2.5
GATGGT	–	–	2.1 ± 0.88
GTCCAT	4.26 ± 0.8	6.41 ± 1.5	9.1 ± 4.4
ATGACA	1.94 ± 1.6	1.85 ± 0.61	2.06 ± 0.28
GCTGTC	1.58 ± 0.93	0.624 ± 0.091	0.9566 ± 0.0067
CGGTCC	–	–	0.889 ± 0.14
CGACCC	–	0.175 ± 0.13	1.47 ± 0.038
GTCAAT	3.17 ± 0.8	4.56 ± 1.9	7.14 ± 3.8
TGATAT	1.84 ± 0.025	3.77 ± 0.75	6.11 ± 3.1
CGCCGT	0.516 ± 0.5	–	1.06 ± 0.75
CCTTCA	1.71 ± 1.4	1.18 ± 0.065	1.84 ± 0.056
ATCGCT	2.5 ± 0.7	2.34 ± 0.31	3.27 ± 0.6
ATCTCT	3.47 ± 1.2	4.36 ± 0.18	6.18 ± 2.7
CCGTAT	3.19 ± 0.25	4.32 ± 0.66	5.94 ± 2.6
